Among the data in PubChem BioAssay are composite z-score values, retold here.

This test deals with Neuregulin-1 EGF-like domain. Description: small molecules binding NRG1 EGF domain – biochemical, small-molecule microarray, 635 nm fluorescence, primary screen (AID 1081).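 Also: binding of the protein to compounds printed on small-molecule microarray slides.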 Particulars: higher = more signal.
In turn, `CN1C(=O)C2C=CC(C(O)c3cc(C(F)(F)F)cc(C(F)(F)F)c3)N(N3CCCCC3)C2C1=O` (stereo unspecified) came in with a composite z-score of 0.892. Then `CC(C)[C@@H](CO)NC(=O)[C@H]1[C@@H](c2ccccc2)N(c2ccccc2)O[C@@H]1C`, with 0.396; and `COc1cc2c(cc1O)C(C1CC1)N(Cc1cc3c(cc1Br)OCO3)CC2` (stereo unspecified), with 1.02; and `C=CCNC(=O)[C@H]1[C@@H]2C(=O)O[C@@H](c3ccccc3)[C@@H](c3ccccc3)N2[C@@H](c2ccccc2OCCO)[C@]12C(=O)Nc1ccc(C#CC3=CCCCC3)cc12`, with 1.09. `O=C1C2C=CC(C(O)c3ccc(F)cc3)N(Nc3ccccc3F)C2C(=O)N1c1ccccc1` (stereo unspecified) came in with a composite z-score of 1.23.

`COc1cc(OC)c(C(O)C2C=CC3C(=O)NC(=O)C3N2Nc2ccc(Cl)cc2Cl)cc1Br` (stereo unspecified) yielded a composite z-score of 1.11.

In turn, `COc1cc2c(cc1O)C=[N+](Cc1cccc(OC(F)(F)F)c1)CC2` returned a composite z-score of 0.544.

Regarding `COc1ccc([Si](C)(C)[C@H]2[C@H](CC(=O)N3Cc4ccccc4C[C@H]3CO)O[C@@]3(C(=O)N(Cc4ccc(N5CCC5=O)cc4)c4ccccc43)[C@@H]2C)cc1`, the composite z-score was 1.2. In turn, `Cc1ccc(S[C@]2(C(=O)NCCN3CCOCC3)CC(=O)N(Cc3ccccc3)[C@@H]2c2ccc(CO)cc2I)cc1` displayed a composite z-score of 1.49. Molecule `COCCOC(=O)N1C(=O)[C@@]2(c3cc(C#Cc4ccc(OC)cc4)ccc31)[C@H](C(N)=O)[C@H]1C(=O)O[C@H](c3ccccc3)[C@H](c3ccccc3)N1[C@@H]2c1ccccc1OCCO` came in with a composite z-score of 1.27. `[N-]=[N+]=NCc1ccccc1C[C@]1(C(=O)NCC(O)CO)N=C(c2ccc(OCCCO)cc2)O[C@H]1c1ccccc1` (stereo partly specified): the composite z-score is 0.849. Then `C#CCN(Cc1ccccc1Br)C(/C=C/c1ccccc1)CO` (stereo unspecified), with -0.131; and `C#CCN(CC=C(C)C)[C@H](CO)c1ccccc1`, with -0.187. The result for `COc1ccc([Si](C)(C)[C@H]2[C@H](CCO)O[C@@]3(C(=O)N(Cc4ccc(N5C(=O)COc6ccccc65)cc4)c4ccccc43)[C@@H]2C)cc1` reads 0.474; that for `CO[C@H]1O[C@H](CO)[C@@H](OC(=O)Nc2ccc(Br)cc2)[C@H](OC(=O)c2cc3ccccc3[nH]2)[C@H]1OC(=O)c1cc2ccccc2[nH]1`, 1.07; that for `CN1C(=O)C2C=CC(C(O)c3ccccc3)N(Nc3ccccc3)C2C1=O` (stereo unspecified), 0.547. Take `COC(=O)[C@@]1(Cc2ccc(F)cc2)[C@H]2c3cc(C(=O)N4CCCC4)n(Cc4ccc(C)o4)c3C[C@H]2CN1C(=O)c1ccccc1`: the composite z-score came to 1.14. With `CCCCC(=C=CC[C@@H](O)c1ccccc1OCCO)CCO`, the composite z-score was 0.479. `CC(=O)N1Cc2ccccc2C[C@@]2(COC(c3ccc(OCCCO)cc3)=N2)C1=O` had a composite z-score of 1.07. In the case of `C[C@]1(C(=O)NC2CC2)c2ccccc2C(=O)N(Cc2cc(C(F)(F)F)cc(C(F)(F)F)c2)[C@H]1c1ccc(CO)cc1`, the composite z-score was determined as 1.26. Then `CCCC[C@@H]1C[C@H]1[C@@H](NC(=O)c1ccco1)c1ccc(C(=O)OC)cc1`, with -0.216; and `C[C@@]1([C@@H](NC(=O)c2ccccc2)c2ccc(-c3ccccc3)cc2)C[C@H]1C1CCCCC1`, with -0.382; and `COCCOC(=O)N1C(=O)[C@@]2(c3cc(C#CC4=CCCCC4)ccc31)[C@H](c1ccc(O)cc1)N1[C@H](c3ccccc3)[C@H](c3ccccc3)OC(=O)[C@H]1[C@@H]2C(N)=O`, with 0.978. In turn, `O=C1C2C=CC(C(O)C(c3ccccc3)c3ccccc3)N(n3cnnc3)C2C(=O)N1Cc1ccccc1` (stereo unspecified) came in with a composite z-score of 1.19. As for `CN(C)CCCC[C@@H]1NC(=O)[C@H]2C[C@@H](C(=O)NCCCCCNC(=O)CS)[C@@H](c3cccc(OCCO)c3)N2C1=O`, the composite z-score was 1.27. `O=C(O)[C@@]1(CCS(=O)(=O)c2ccccc2)COC(c2ccc(OCCCO)cc2)=N1`: the composite z-score came to 1.35. In the case of `[N-]=[N+]=NCc1ccccc1[C@@H]1OC(c2ccc(OCCCO)cc2)=N[C@]1(Cc1ccccc1N=[N+]=[N-])C(=O)N1CCOCC1`, the composite z-score came out at 1.1. `CC(C)N1C(=O)[C@@]2(Cc3ccccc31)c1ccccc1C(=O)N(C1CCCCC1)[C@H]2c1ccc(CO)cc1` came in with a composite z-score of 1.24.

Molecule `CCOC(=O)[C@H]1C/C=C/C[C@H](C(=O)OCC)C(=O)O[C@H]2[C@@H](OC)O[C@H](CO)[C@@H](OC(=O)Nc3ccc(C#N)cc3)[C@@H]2OC1=O` displayed a composite z-score of 1.02. The result for `COc1ccc(C(O)C2C=CC3C(=O)N(c4ccccc4)C(=O)C3N2Nc2ccccc2F)cc1OCc1ccccc1` (stereo unspecified) reads 0.99; that for `CN(C)C(=O)[C@]1(Cc2ccccc2CN=[N+]=[N-])N=C(c2ccc(OCCCO)cc2)O[C@@H]1c1ccccc1CN=[N+]=[N-]`, 1.27.
